Data taken from the supplement of paper PMC6555819.

Test system: LXRa homodimer (NR concentration 270 nM)
Assay: PBM binding z-score (relative to random genomic background probes); higher = stronger binding; sequences stand for … in GC…GCGATTGACAGCGTAGAATGAAGG
In short: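 For binding z-scores, the reference was random background probes on custom Agilent 4×180K protein-binding microarrays. These arrays were incubated 1 h with ligand-free nuclear receptor dimers in PBS pH 7.4, 2% milk, 0.02% Triton X-100, 1 mM DTT, 0.2 mg/mL BSA and 0.4 mg/ml salmon testes DNA. Fluorescence was scanned after antibody detection of each partner (one per run) and regression-normalized.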

Q: For CGAACGAAGGCATGAGTTGATAGCAAATGCCGAT, which PBM binding z-score is on record?
A: -0.489

Q: AGTCAAAGTTCAACTAGGTAACGTAAGATATGCT was tested. Which PBM binding z-score did it give?
A: 4.88

Q: Which PBM binding z-score does the source give for CCTTCCGGGTCACGAGGTTATAGCACGACGAGCG here?
A: 0.67

Q: Which PBM binding z-score does the source give for CCTACTGGGCCCAGGTCATTGATCAGTCAAAGCA here?
A: 0.696

Q: For CTACCAAGGTGAACAAGGTAGTTGATTACTATTC, which PBM binding z-score is on record?
A: -0.28

Q: TCTATAAGTTGATTAGGGCAACCGAAACAGCGGA was tested. Which PBM binding z-score did it give?
A: 0.0111

Q: CCTAGCAGGCCAATATGGGTCACTCAAGGCTTGA was tested. Which PBM binding z-score did it give?
A: -0.00824

Q: Which PBM binding z-score does the source give for GCTCGGAGGCCAAGGTCAGAGCTTTGTCCGTAGA here?
A: -0.427

Q: With GCTATTAGATGAAAGGGCAACCGAATGATTCTCG as the sequence, how does the PBM binding z-score read?
A: 0.21

Q: Which PBM binding z-score does the source give for CCCACTGGGCCATCAGGTCATTGATATCAACGTT here?
A: 1.5

Q: For ACAGACAGGTGATGAAGGAAACTCAGGCTATCAT, which PBM binding z-score is on record?
A: -0.0645

Q: For ACTAGTTGGTCAGCTGAGGTCACGCACAATTCGG, which PBM binding z-score is on record?
A: 2.33

Q: ATCTCTAGGTAACAAGTTCAGTTAAAGAGAGGAC was tested. Which PBM binding z-score did it give?
A: 0.655

Q: CGTCAAAGTTCAACTAAGGTAACGTAAAGCACGC was tested. Which PBM binding z-score did it give?
A: 4.44

Q: With CCTAGCAGGCCAGGGCCACTCAAGCATTTCGCTT as the sequence, how does the PBM binding z-score read?
A: -0.625

Q: How did the PBM binding z-score turn out when CCTACTGGGCCATCAGGTCTTTGATATCAACGTT was run?
A: -0.21

Q: How did the PBM binding z-score turn out when AGTCAAAGTTCATCTAGGTAACGTCAGATATGCT was run?
A: 5.62

Q: With ACTAGCAGGCCAAGGGTCACTCATGATTAGTCCG as the sequence, how does the PBM binding z-score read?
A: 0.295

Q: With TCATATAGGTAAAGGTGAAAGTTGAACGATATGA as the sequence, how does the PBM binding z-score read?
A: 0.158

Q: Which PBM binding z-score does the source give for TGAATGAGTTTAAAGATCAGGGAACGTGGCGTCG here?
A: -0.578

Q: For CGTCCACGGTCAATGCTAGGTCAGTGAAAGCATT, which PBM binding z-score is on record?
A: 0.946

Q: For CAAACTCGGTCACCGGAAGGTCAAAGTCCGCATG, which PBM binding z-score is on record?
A: 4.93

Q: With GCGACTGGGGCAAAGCGGGTTACCATAAGGTTGG as the sequence, how does the PBM binding z-score read?
A: -0.512

Q: How did the PBM binding z-score turn out when AGAATGAGGTTATACGTAGATCAGGAAAGAAAGT was run?
A: 0.118

Q: Which PBM binding z-score does the source give for ATATGTAGGTTAGCTGGGGCCATTCAGACTAGGC here?
A: 0.0611

Q: TCTAGCAGGCCAGAGGGTCAATCAAGAGGTACGG was tested. Which PBM binding z-score did it give?
A: -0.494

Q: For ACTTACGGGTCAACGAGGTGATAGCACGCGTATA, which PBM binding z-score is on record?
A: 0.0422

Q: For CCTACTGGGCCACGAAAGGTCATTGTTTCAGTGA, which PBM binding z-score is on record?
A: 5.22

Q: ATACCAAGGTGATCGTCAGGTCGTTGATACTAAC was tested. Which PBM binding z-score did it give?
A: 0.311

Q: CCGCCTAGGTCAGGGCCAGTATAGGAGGAACGTT was tested. Which PBM binding z-score did it give?
A: -0.253

Q: For ATCTCTAGGTAACGTTCAGTGAAAGATCGATAGA, which PBM binding z-score is on record?
A: -0.179

Q: For CATACAGGGTCAGGTAGGCCAGAGTAGGGACGGC, which PBM binding z-score is on record?
A: -0.133

Q: CATACAGGGTCAGCTAGGCCAGAGTAGGGACGGC was tested. Which PBM binding z-score did it give?
A: -0.378

Q: With ATAACGAGGGCAATGAGTTGATAGCACGGGTGGC as the sequence, how does the PBM binding z-score read?
A: -0.402

Q: How did the PBM binding z-score turn out when CTTACAGGGTCAGCTAGGCCAGAGTAGGGACGGC was run?
A: -0.519

Q: How did the PBM binding z-score turn out when TCTTGTAGATCAACAGGAGGTTACGAAAGATCGA was run?
A: 0.0638

Q: For CCGCCTGGGGCAGAAAGGTTACCATACCATCCGG, which PBM binding z-score is on record?
A: -0.112

Q: With ATGGAAAGGTCGACGAGGTGAGTATACACCGTTT as the sequence, how does the PBM binding z-score read?
A: -0.133

Q: How did the PBM binding z-score turn out when TCTTGTAGATCAATAGAGGTTACGAAAGTGCGCT was run?
A: 0.474

Q: Which PBM binding z-score does the source give for TCTATTAGTTGAAGGGCAACTGACGAGTCCGTTT here?
A: 0.328
